Results on 57 molecules are retold here after ChEMBL document CHEMBL3988442, “University of Dundee, Small-Polar-MMV Screening Library” (2021).

In all, about 48,000 compounds went through this assay and about 13,000 (27%) showed an effect of 50% or more. Some of the results follow.

The experiment relates to Wolbachia pipientis. Kind of experiment: Anti-Wolbachia Cell-Based Screen. The conditions noted are these: 5 µM. The arrangement: scale not given: in the data most compounds retested in dose-response had high values. The class given is functional.
In the case of `CN(C)C(=O)CN1C[C@@H]2CC[C@H](C1)N(Cc1c(Cl)cncc1Cl)C2`, the “Percent Effect” value is -12.98%.

As for `CCc1cc(N2CCNCC2)n2nc(C)c(C)c2n1`, the “Percent Effect” value is given as -8.161%.

On to `CCOc1ccc(C2SCC(=O)Nc3c2c(=O)[nH]n3C(CC)CC)cc1` (configuration not stated), for which the “Percent Effect” value came out at 117.7%.

Turning to `CC(C)c1nccc([C@H]2C[C@@H]3CCN(Cc4ccco4)C[C@H]3O2)n1`, the “Percent Effect” value is -3.761%.

Take `O=C(NCc1ccccn1)[C@]12COC[C@H]1CN(Cc1ccsc1)C2.O=C(O)C(F)(F)F.O=C(O)C(F)(F)F`: the “Percent Effect” value is listed as 103%.

As for `CC(C)CNC(=O)[C@H]1C[C@@H]2CN(Cc3cccnc3)C[C@H]1O2.O=C(O)C(F)(F)F.O=C(O)C(F)(F)F`, the “Percent Effect” value is on record as 1.995%.

In the case of `O=C(c1cccc(-n2cnnn2)c1)N1CCC2(CC1)OCCO2`, the “Percent Effect” value is on record as 106.4%.

Take `Cc1noc(C)c1CN(C)C(=O)CN1CC(c2ccccc2)CC1=O` (configuration not stated): the “Percent Effect” value was found to be -0.5183%.

`CS(=O)(=O)N1CCC(C(=O)N2CCC3(CC2)OCCCO3)CC1`: the “Percent Effect” value stood at 6.012%.

As to `O=C(C1CCCCC1)N1CCC2(CC1)OCCO2`, the “Percent Effect” value is given as 92.72%.

For `COCCN1C[C@@H]2COC[C@@H](CC(=O)NCc3cccnc3)[C@@H]2C1.O=C(O)C(F)(F)F.O=C(O)C(F)(F)F`, the “Percent Effect” value is given as 24.5%.

Regarding `O=C(c1ccc(F)c(F)c1)N1C[C@H]2CNC[C@H]2C1`, the “Percent Effect” value was -36.88%.

On to `O=C(CC1CC1)N[C@@H]1CN(Cc2cccnc2)C[C@@H]2CCCO[C@@H]21.O=C(O)C(F)(F)F.O=C(O)C(F)(F)F`, for which the “Percent Effect” value is recorded as -3.357%.

Consider `COc1ccc(Cl)cc1CC(=O)N1CCN(CC(C)O)CC1` (configuration not stated), for which the “Percent Effect” value is given as 112.2%.

As for `O=C(O)C(F)(F)F.c1ccc(N2CCCC3(CCN(Cc4ccsc4)C3)C2)nc1` (configuration not stated), the “Percent Effect” value is given as 92.47%.

For `CNC(=O)[C@H]1C[C@@H]2CN(c3cc(OC)ncn3)C[C@@H]2N1C(C)C`, the “Percent Effect” value is -9.424%.

As for `O=C(NC[C@]12COC[C@H]1CN(Cc1ccncc1)C2)c1ccno1.O=C(O)C(F)(F)F.O=C(O)C(F)(F)F`, the “Percent Effect” value came to -6.901%.

For `Cl.NC(CC1CCCCC1)c1ccccc1` (configuration not stated), the “Percent Effect” value is reported as -2.613%.

`CO[C@H]1CN(CC2CC2)[C@@H]2CCCO[C@H]12.O=C(O)C(F)(F)F`: the “Percent Effect” value was 102.7%.

For `CCOC(=O)N1CCCC2(CCCNC2)C1.Cl` (configuration not stated), the “Percent Effect” value is listed as -10.87%.

`COc1ccccc1CC(=O)N1CCN(Cc2ccco2)C[C@@H]1C`: the “Percent Effect” value was 136.4%.

As to `Cc1cc(C)c(CNc2ncnc3c2cnn3C)c(=O)[nH]1`, the “Percent Effect” value is -6.133%.

Consider `Cc1cc(CN2CC[C@@H]3O[C@@H](c4nnc(C)o4)C[C@H]3C2)no1`, for which the “Percent Effect” value is 110.6%.

Turning to `O=C(O)C(F)(F)F.c1cnc(N2CCOCC3(CN(Cc4cc[nH]n4)CCO3)C2)nc1` (configuration not stated), the “Percent Effect” value was 10.86%.

With `CCc1ccc(OCC(=O)N2CCN(CC)CC2)cc1`, the “Percent Effect” value amounted to -2.93%.

`Cc1cccc(CO[C@@H]2C[C@H]3CN(c4ncccn4)CCN3C2)n1.O=C(O)C(F)(F)F.O=C(O)C(F)(F)F.O=C(O)C(F)(F)F`: the “Percent Effect” value is -11.39%.

Turning to `Cn1cc(CN2C[C@@H]3[C@@H](C2)OCC(=O)N3Cc2ccncc2)cn1`, the “Percent Effect” value was found to be -7.726%.

In the case of `Cl.O=C(C1CCC1)N1CCC2(CCNCC2)C1`, the “Percent Effect” value is given as -22.91%.

Consider `CCOCC(O)CN1CCN(C(=O)Cc2ccccc2Cl)CC1` (configuration not stated), for which the “Percent Effect” value came out at -8.97%.

On to `Cc1ccccc1-n1cc(C2=CCN(CCN3CCOCC3)CC2)cn1`, for which the “Percent Effect” value was -7.999%.

As for `Cc1cnc(N2CCOC3(CCCN(C)C3)C2)nc1.O=C(O)C(F)(F)F` (configuration not stated), the “Percent Effect” value was found to be -2.261%.

For the molecule `CN(C)Cc1cncc2c1CCN(CC(=O)N(C)C)C2`, the “Percent Effect” value was 91.67%.

For the molecule `Cc1ccc(N2CCCN(C(=O)c3cn(C)c4ccccc34)CC2)nn1`, the “Percent Effect” value amounted to 7.774%.

With `CN1CCN(c2ncccn2)CC12CCC(=O)N(CC1CC1)CC2` (configuration not stated), the “Percent Effect” value is given as -4.361%.

`Cl.Cl.c1ccc(COC[C@@H]2CCC[C@@]23CNCCO3)nc1`: the “Percent Effect” value is listed as 92.25%.

`Cc1cccc(CC(=O)N2CCCC(N(C)CCCN(C)C)C2)c1` (configuration not stated): the “Percent Effect” value is given as 81.85%.

Regarding `O=C(C1CCN(S(=O)(=O)N2CCCC2)CC1)N1CCC2(CC1)OCCO2`, the “Percent Effect” value came to 110.6%.

Turning to `CCCN(CC)c1cc(C2CCNCC2)nc(C)n1`, the “Percent Effect” value worked out at 112.1%.

Turning to `COCCN1CCCC12CCN(c1ncccn1)CC2.O=C(O)C(F)(F)F`, the “Percent Effect” value came to -7.716%.

For the molecule `N#Cc1cccc(C(=O)NS(=O)(=O)c2ccc(C#N)c(Cl)c2)c1`, the “Percent Effect” value is reported as -1.961%.

As for `NCC1(c2cccc(C(F)(F)F)c2)CC1`, the “Percent Effect” value is recorded as -45.72%.

`CCCn1cc(C(=O)NCC(=O)NC2CC2)c(C)n1`: the “Percent Effect” value was determined as 8.869%.

Turning to `O=C(O)C(F)(F)F.c1cnc(N2CCO[C@@H]3CN(Cc4ccoc4)C[C@@H]3C2)nc1`, the “Percent Effect” value turned out to be 98.59%.

For `Cc1csc(CN2CCC[C@]3(C[C@H](Oc4ccccn4)CO3)C2)n1.O=C(O)C(F)(F)F.O=C(O)C(F)(F)F`, the “Percent Effect” value is -0.2968%.

`O=C(O)C(F)(F)F.c1ccc(-c2ncc3c(n2)C2(CCN(CC4CC4)C2)COC3)cc1` (configuration not stated): the “Percent Effect” value is listed as 6.483%.

`COc1ccc(CCN)cc1-c1ccc(C(N)=O)cc1`: the “Percent Effect” value came out at -8.06%.

On to `CNc1nccnc1C1CCN(C(C)C)CC1`, for which the “Percent Effect” value was determined as 92.81%.

On to `Cc1noc([C@H]2C[C@H]3OCC[C@H]3N(Cc3ccncc3)C2)n1`, for which the “Percent Effect” value is listed as 9.305%.

For the molecule `CN(C)C(=O)CN1CCC2(CCCN(Cc3cccnc3)C2)C1=O.O=C(O)C(F)(F)F.O=C(O)C(F)(F)F` (configuration not stated), the “Percent Effect” value was -8.484%.

As for `CCO[C@H]1CN(CC2CC2)[C@@H]2CCCO[C@H]12.O=C(O)C(F)(F)F`, the “Percent Effect” value is listed as 109.7%.

For the molecule `Cc1ncc2c(n1)CCCC2NC(=O)c1cnn(Cc2ccccc2)c1` (configuration not stated), the “Percent Effect” value turned out to be 108%.

With `O=C(c1[nH]c2ccc(Cl)cc2c1Cl)N1CCC2(CC1)OCCO2`, the “Percent Effect” value is given as -4.336%.

Consider `CN1CCN(C(=O)Cc2csc(-c3ccsc3)n2)C(c2ccccc2)C1` (configuration not stated), for which the “Percent Effect” value is recorded as -6.196%.

For `CC(Cn1ccnc1)NCc1ccc2nonc2c1` (configuration not stated), the “Percent Effect” value is listed as -7.482%.

With `Cc1ccc(N2C[C@@H]3CN(Cc4ccsc4)CCO[C@@H]3C2)nn1.O=C(O)C(F)(F)F.O=C(O)C(F)(F)F`, the “Percent Effect” value was -3.128%.

In the case of `N#CC1(c2ccccc2)CCN(C(=O)CN2C(=O)CCNC2=O)CC1`, the “Percent Effect” value was -11.36%.

Turning to `CNc1ncccc1C(=O)N1CCC2(CCN(C)C2)CC1`, the “Percent Effect” value is reported as -14.87%.
